# Several values for one entry are separate records, joined by “and”; a condition that tells them apart may be missing. Equal values may be shown once. About 79,000 compounds went through this panel and 15% of them were active in at least one assay; those are over-represented in the sample as a whole. A structure can be active in one record and inactive in another. Activity calls are given as the source filed them. Cut-off read from the data, not from the text of the source: active = growth inhibition above about 70%; inactive = the rest.
# Key:
# [1] = NCI Yeast Anticancer Drug Screen. Data for the rad50 strain (AID 155);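 note: 0% = growth of vehicle-only cultures of the same strain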; conditions: S. cerevisiae rad50 strain growth inhibition, stronger effect = higher value
# Procedure, shortened: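 Compounds were tested on a yeast strain with an engineered DNA damage repair alteration; the reported value is growth inhibition normalised to vehicle treatment.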
# [2] = NCI Yeast Anticancer Drug Screen. Data for the mec2-1 strain (AID 157); conditions: S. cerevisiae mec2-1 strain, stronger effect = higher value
# Procedure, shortened: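 Strain: mec2-1 (DNA repair/cell cycle alteration). Compound exposure, then growth measured; inhibition expressed relative to vehicle.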
# [3] = NCI Yeast Anticancer Drug Screen. Data for the sgs1 mgt1 strain (AID 161);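 note: 0% = growth of cultures given vehicle only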; conditions: S. cerevisiae sgs1 mgt1 strain, stronger effect = higher value
# Procedure, shortened: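 Genetically altered yeast, compound exposure, growth inhibition relative to vehicle.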
# [4] = NCI Yeast Anticancer Drug Screen. Data for the cln2 rad14 strain (AID 165);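 note: 0% = growth equal to vehicle treated cultures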; conditions: S. cerevisiae cln2 rad14 strain, stronger effect = higher value
# Procedure, shortened: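 Compounds are applied to the cln2 rad14 yeast strain, and growth is then compared with that of vehicle-treated cultures to give inhibition.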
# [5] = NCI Yeast Anticancer Drug Screen. Data for the bub3 strain (AID 167); conditions: S. cerevisiae bub3 mutant strain, stronger effect = higher value
# Procedure, shortened: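 Growth of a checkpoint-deficient yeast mutant is measured after compound exposure. Values represent inhibition relative to vehicle.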
# [6] = NCI Yeast Anticancer Drug Screen. Data for the mlh1 rad18 strain (AID 175); conditions: S. cerevisiae mlh1 rad18 strain growth inhibition, stronger effect = higher value
# Procedure, shortened: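 Read-out is yeast growth inhibition, calculated against vehicle-only controls. The compound was applied to a strain engineered with DNA damage repair alterations.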
# [7] = at 5.0 µM (retest, dose inferred, filed as 0.5)
# [8] = at 50.0 µM (retest, dose inferred, filed as 5.0)
SMILES,"growth inhibition [1, 7]","growth inhibition [1, 8]",growth inhibition ([1]; at 50.0 µM),"growth inhibition [2, 7]","growth inhibition [2, 8]",growth inhibition ([2]; at 50.0 µM),"growth inhibition [3, 7]","growth inhibition [3, 8]",growth inhibition ([3]; at 50.0 µM),"growth inhibition [4, 7]","growth inhibition [4, 8]",growth inhibition ([4]; at 50.0 µM),"growth inhibition [5, 7]","growth inhibition [5, 8]",growth inhibition ([5]; at 50.0 µM),"growth inhibition [6, 7]","growth inhibition [6, 8]",growth inhibition ([6]; at 50.0 µM)
Oc1c(Cl)cc(Cl)cc1Cc1cc(Cl)cc(Cl)c1O,93% (active) and 80% (active),98% (active),98.2% (active) and 99% (active),86% (active) and 85% (active),99% (active),98.8% (active) and 99.2% (active),92% (active) and 85% (active),98% (active),98.1% (active) and 99.4% (active),97% (active) and 84% (active),99% (active) and 98% (active),99% (active),88% (active) and 74% (active),98% (active),98.4% (active) and 99.3% (active),94% (active) and 89% (active),98% (active),98.5% (active) and 99.2% (active)
c1ccc(-c2nc3ccccc3[nH]2)cc1,1% (inactive),28% (inactive),6.4% (inactive) and 34.6% (inactive),-3% (inactive),19% (inactive),-5.55% (inactive) and 5.3% (inactive),-11% (inactive),29% (inactive),-8.85% (inactive) and 1% (inactive),4% (inactive),39% (inactive),-50.4% (inactive) and -4.4% (inactive),0% (inactive),24% (inactive),-13.2% (inactive) and -5.15% (inactive),0% (inactive),74% (active),-0.55% (inactive) and 43% (inactive)
O=C1OC2=C(c3ccccc3)CCCC2C1=O (stereo not given),-1% (inactive),88% (active),83% (active) and -7.3% (inactive),3% (inactive),89% (active),78.5% (active) and 4.7% (inactive),1% (inactive),69% (inactive),93.8% (active) and -3.3% (inactive),-3% (inactive),94% (active),92.5% (active) and 0.1% (inactive),0% (inactive),93% (active),85.4% (active) and -6.2% (inactive),0% (inactive),93% (active),91.7% (active) and 3.8% (inactive)
CN(C)C(=Nc1nc(=[N+](C)C)ss1)N(C)C,-17% (inactive),-10% (inactive),93% (active),3% (inactive),8% (inactive),44.2% (inactive),8% (inactive),-19% (inactive),86% (active),12% (inactive),13% (inactive),30.4% (inactive),10% (inactive),10% (inactive),49.4% (inactive),15% (inactive),13% (inactive),81.8% (active)
OC(c1ccccc1)(c1ccccc1)c1ccccc1 (tested in a mixture with another compound),-5% (inactive),94% (active),10.7% (inactive) and 96.7% (active),-7% (inactive),91% (active),2.55% (inactive) and 96.5% (active),-3% (inactive),90% (active),-1.85% (inactive) and 92.7% (active),-12% (inactive),94% (active),-4.75% (inactive) and 95.2% (active),-7% (inactive),96% (active),1.15% (inactive) and 95.4% (active),-6% (inactive),93% (active),9.15% (inactive) and 94% (active)
c1cc2c3c(cccc3c1)-c1cnccc1-2,31% (inactive),54% (inactive),91.1% (active),36% (inactive),84% (active),92.7% (active),-6% (inactive),97% (active),92.9% (active),48% (inactive),97% (active),90.8% (active),16% (inactive),98% (active),92.3% (active),35% (inactive),73% (active),91.8% (active)
CCn1c(-c2c(Cl)cc(O)cc2Cl)cc2c(Cl)cc(O)cc21,64% (inactive),99% (active),98.1% (active),97% (active),99% (active),99% (active),17% (inactive),98% (active),98.5% (active),13% (inactive),98% (active),98.5% (active),11% (inactive),96% (active),98% (active),22% (inactive),94% (active),98.6% (active)
O=[N+]([O-])c1cccc2nc3ccccc3c(NCCN(CCO)CCO)c12,81% (active),94% (active),71% (active),88% (active),98% (active),73.4% (active),91% (active),98% (active),52.5% (inactive),95% (active),99% (active),84.8% (active),79% (active),99% (active),-17.6% (inactive),90% (active),96% (active),58% (inactive)
c1cc2c3c(c1)ccc1cccc(c13)COC2,-21% (inactive) and -2% (inactive),10% (inactive) and 85% (active),86.3% (active) and 98% (active),-6% (inactive) and 9% (inactive),-8% (inactive) and 75% (active),51.1% (inactive) and 96.7% (active),-4% (inactive) and -10% (inactive),20% (inactive) and 58% (inactive),47.5% (inactive) and 95.8% (active),-42% (inactive) and 4% (inactive),-7% (inactive) and 27% (inactive),69.2% (inactive) and 96.5% (active),-13% (inactive) and -12% (inactive),10% (inactive) and 65% (inactive),88.2% (active) and 94.9% (active),-19% (inactive) and -11% (inactive),9% (inactive) and 89% (active),56.5% (inactive) and 98.2% (active)
COC1OC2COC(c3ccccc3)OC2C(O)C1OS(=O)(=O)c1ccc(C)cc1 (stereo not given),-3% (inactive),1% (inactive),46.5% (inactive) and 3.9% (inactive),0% (inactive),51% (inactive),46.4% (inactive) and 2.7% (inactive),-7% (inactive),46% (inactive),74.6% (active) and 16.9% (inactive),-10% (inactive),-8% (inactive),31.8% (inactive) and -1.35% (inactive),-3% (inactive),2% (inactive),32.3% (inactive) and -1.1% (inactive),-1% (inactive),49% (inactive),63.1% (inactive) and 0.65% (inactive)
O=C1OC(c2ccc(O)cc2)(c2ccc(O)cc2)c2cccc3cccc1c23,25% (inactive),99% (active),99% (active),11% (inactive),99% (active),99.2% (active),17% (inactive),99% (active),99% (active),14% (inactive),99% (active),98.9% (active),11% (inactive),99% (active),99% (active),23% (inactive),99% (active),98.3% (active)
c1ccc(-c2cnc(-c3ccc(-c4ncc(-c5ccccc5)o4)cc3)o2)cc1,-13% (inactive),-8% (inactive),-8.4% (inactive),-6% (inactive),-17% (inactive),-27.4% (inactive),-23% (inactive),-11% (inactive),-47.8% (inactive),-11% (inactive),-10% (inactive),91% (active),0% (inactive),5% (inactive),-32.6% (inactive),5% (inactive),-10% (inactive),-20.6% (inactive)
COC(=O)[C@]1(C)CCC[C@]2(C)c3cc(C(C)=O)c(C(C)C)cc3CC[C@@H]12,-1% (inactive),-11% (inactive),92.5% (active) and -4.55% (inactive),7% (inactive),10% (inactive),95.5% (active) and -11.9% (inactive),-4% (inactive),-27% (inactive),93.5% (active) and -5.45% (inactive),-1% (inactive),-2% (inactive),99.5% (active) and -40.8% (inactive),1% (inactive),0% (inactive),98.5% (active) and -5.05% (inactive),-2% (inactive),8% (inactive),97% (active) and -12.2% (inactive)
NCC(=O)OCN1C(=O)C2C3C=CC(C2C1=O)C1C2C(=O)N(COC(=O)CN)C(=O)C2C31 (stereo not given),28% (inactive),63% (inactive),-5.35% (inactive) and 24% (inactive),20% (inactive),39% (inactive),8.65% (inactive) and -62% (inactive),25% (inactive),45% (inactive),4.85% (inactive) and -30.4% (inactive),21% (inactive),55% (inactive),23.5% (inactive) and -6.55% (inactive),24% (inactive),68% (inactive),-15.2% (inactive) and -46.8% (inactive),26% (inactive),71% (active),-18.6% (inactive) and -43.7% (inactive)
COC(O)C(=O)c1c2c(cc3c1CCC3)CCCC2 (stereo not given),96% (active),100% (active),81.1% (active),98% (active),99% (active),88.4% (active),98% (active),99% (active),89.1% (active),85% (active),100% (active),91.7% (active),99% (active),100% (active),90.5% (active),98% (active),100% (active),92.5% (active)
